# The whole screen tested about 190,000 compounds, of which about 1,300 (0.68%) were called active. Many of the other results were omitted from the sample, so actives are more common in it than they were. Unmarked numbers belong to inactive results. Cut-off read from the data, not from the text of the source: active = inhibition above about 50%; inactive = the rest.
# Target: Mannose-6-phosphate isomerase (Homo sapiens) (UniProt P34949)
# Experiment: MPI inhibition at elevated mannose 6-phosphate – biochemical, fluorescence intensity, high mannose 6-phosphate, primary screen (AID 1220)
# Settings: recombinant PMI enzyme, coupled fluorescence intensity; at 20 µM; stronger effect = higher value
# Mannose-6-phosphate isomerase (Homo sapiens), sequence (P34949 whole entry, looked up): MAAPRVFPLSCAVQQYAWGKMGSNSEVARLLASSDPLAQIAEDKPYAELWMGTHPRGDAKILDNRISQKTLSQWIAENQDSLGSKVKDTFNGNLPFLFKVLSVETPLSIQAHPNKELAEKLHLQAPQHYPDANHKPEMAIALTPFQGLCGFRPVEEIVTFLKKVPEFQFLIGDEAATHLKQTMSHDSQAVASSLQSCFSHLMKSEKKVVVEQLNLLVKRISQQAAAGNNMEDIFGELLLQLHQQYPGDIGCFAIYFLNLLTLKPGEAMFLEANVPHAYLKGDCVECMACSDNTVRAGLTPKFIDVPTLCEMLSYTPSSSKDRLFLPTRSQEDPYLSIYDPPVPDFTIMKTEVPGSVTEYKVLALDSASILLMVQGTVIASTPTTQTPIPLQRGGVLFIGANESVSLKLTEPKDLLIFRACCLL
row,SMILES,inhibition
1,OCCNC(=S)Nc1ccc(Oc2ccccc2)cc1,2.2%
2,Cc1ccc(-c2nnc(SCC(=O)NNC(=O)COc3ccccc3C)n2C)cc1,3.3%
3,CCOc1ccc(NC(=O)C2CCN(C(=O)NC3CCCCC3)CC2)cc1,-11.9%
4,COc1ccc(Cc2nc(-c3ccc(-n4cccc4)cc3)no2)cc1,-0.1%
5,CCCNC(=O)Cc1c(O)c2ccccc2[nH]c1=O,6.5%
6,C/C=C/CSc1nc2c(c(=O)[nH]c(=O)n2C)n1Cc1ccc(C)cc1,14%
7,Cn1c(SCC(=O)N/N=C/C=C/c2ccco2)nc2ccccc21,45.7%
8,Cc1cc(N)c2ccccc2n1,5.5%
9,O=C(/C=C/c1ccccc1Cl)Nc1ccncc1,-5.1%
10,N#CC1(c2nc3ccccc3[nH]2)CC1c1ccc2c(c1)OCO2 (centres undefined),0.1%
11,Cn1ccnc1Sc1cc(NCCCO)c([N+](=O)[O-])c2nonc12,24.2%
12,O=C(O)C1CCC(=O)N1Cc1ccc(F)cc1 (centres undefined),-3.6%
13,CCOc1ccccc1-c1c2cc(O)c(=O)cc-2oc2cc(O)c(O)cc12,42%
14,COc1cc(C2NC(=O)NC(O)(C(F)(F)F)C2C(=O)c2ccc(Cl)cc2)ccc1O (centres undefined),2.5%
15,CC1(C)NC(=O)N(CC(O)COc2ccc(N3C(=O)c4ccccc4C3=O)cc2)C1=O (centres undefined),53% (active)
16,Fc1ccc(COc2cccc(CNCc3ccncc3)c2)cc1,-15.5%
17,CCCCOC(=O)c1ccc(Nc2ccc([N+](=O)[O-])cn2)cc1,-10.3%
18,CCc1nnc(NC(=O)c2ccc(N(C)S(=O)(=O)c3ccccc3)cc2)s1,-6.4%
19,Cc1cc(C)n(-c2cc(C(=O)O)cc(C(=O)O)c2)n1,-12.4%
20,Cc1cccc(C(C)C)c1NC(=O)C1CN(S(=O)(=O)c2ccccc2)CCN1S(=O)(=O)c1ccccc1 (centres undefined),1.2%
21,O=C(Nc1ccc2nsnc2c1)N1CCCCCC1,21.5%
22,Cc1ccc(CN(Cc2ccco2)C(=S)Nc2ccccc2C)cc1,8.6%
23,Cc1ccc(N2CSC3=C(C#N)C(c4cccs4)CC(=O)N3C2)cc1 (centres undefined),-74.9%
24,COc1ccccc1/C=N/Nc1cc(N(C)C)nc(N(C)C)n1,63.4% (active)
25,COc1cccc(C=Nc2ccc3c(c2)OCCO3)c1O,34.6%

row,SMILES,inhibition
1,N#CC1=C2SCN(Cc3ccccc3)CN2C(=O)CC1c1ccccc1F (centres undefined),52.1% (active)
2,Cc1ccc(NC2=C(NC(=O)c3ccccc3)C(=O)c3ccccc3C2=O)cc1Cl,14%
3,COc1ccc(-n2nc3c(N)n[nH]c3cc2=O)cc1,-97.5%
4,COc1cccc(-n2c(C)c3c(OC)cccc(=O)c3c2C)c1,61% (active)
5,O=C(Oc1cccc2cccnc12)c1ccc2c(c1)OCCO2,29.5%
6,Cc1ccc2cn[nH]c2c1[N+](=O)[O-],6.8%
7,Clc1ccc(-c2cn3cc(Br)ccc3n2)cc1Cl,-15.2%
8,CC(C)CCN1CCN(C2CCN(c3ccccc3)CC2)CC1CCO (centres undefined),7%
9,COc1cc(OCC(N)=O)cc(OC)c1OC,7.1%
10,CC(CC(=O)O)Nc1ccccc1O (centres undefined),49.3%
11,Cc1ccc(OCC(=O)c2cc(C)n(Cc3cccs3)c2C)c([N+](=O)[O-])n1,26.4%
12,Cc1cc(NC(=O)CN2C(=O)/C(=C/c3cccc(Br)c3)SC2=S)no1,-9.8%
13,Cc1ccccc1Nc1ncccc1C(=O)N1CCOCC1,-9.3%
14,CCCN1C(=O)C(Cc2nc3ccccc3c(=O)n2-c2ccccc2)c2ccccc21 (centres undefined),8.6%
15,COc1ccc(NC(=O)c2sccc2C)cn1,12.5%
16,CC1CCCCN1C(=O)CSc1nnc(-c2c[nH]c3ccccc23)o1 (centres undefined),-3.8%
17,O=C(Cn1c(NCCCO)nc2ccccc21)c1cccc(Br)c1,4.9%
18,COCCCNCC1C(Oc2ccc(Cl)cc2)C(=O)N1c1ccccc1C (centres undefined),-5.6%
19,Oc1ccc2ccccc2c1C=Nc1cc(C(F)(F)F)ccc1N1CCCC1,52.1% (active)
20,CCCC(=O)c1ccc(N2CCN(S(=O)(=O)c3ccccc3)CC2)c(F)c1,9.7%
21,CC(NC(=O)C1CCCN1C(=O)OCc1ccccc1)c1ccccc1 (centres undefined),-0.5%
22,Cc1cc(N=Cc2cc(Br)ccc2O)no1,-9.4%
23,O=c1[nH]c2cc3c(cc2cc1C(c1nnnn1C1CCCC1)N1CCCc2ccccc21)OCCO3 (centres undefined),27.2%
24,O=C(NC1CCCCC1)N1CCC(c2nc3ccccc3[nH]2)CC1,1.1%
25,O=[N+]([O-])c1ccc(COc2cccc(CNc3ccc(F)cc3)c2)cc1,-3.6%

row,SMILES,inhibition
1,COc1ccc(-n2c(CSc3nc(C)cc(C)n3)nnc2SCC(=O)Nc2nccs2)cc1,1.3%
2,CCN1CCN(C(C(=O)NC2CCCC2)c2cc3c(cc2[N+](=O)[O-])OCO3)CC1 (centres undefined),46.2%
3,CC(C)CC(C(=O)NC1CCCC1)N(Cc1ccc2c(c1)OCO2)C(=O)c1snc(C(N)=O)c1N (centres undefined),3.1%
4,CC(C)(C)c1ccc(C(=O)NNc2cc(N3CCCCC3)nc(N3CCCCC3)n2)cc1,18.1%
5,O=[N+]([O-])c1ccc(Oc2cccc(F)c2)c2ccncc12,-0.7%
6,Cc1noc(C(=O)Nc2ccccc2C(F)(F)F)c1Cl,59.4% (active)
7,CCN1C(=O)/C(=C\C=C2/C=CC=CN2CC)SC1=S,65.6% (active)
8,O=C(Oc1cccc2cccnc12)c1ccc(N2C(=O)C3C4CCC(C4)C3C2=O)cc1 (centres undefined),50.5% (active)
9,CN1C(=O)N(C)c2ccc(C=O)c3cccc1c23,63.6% (active)
10,CCOC(=O)c1cc(-c2ccc(C)cc2)n(CCC(=O)NCCN(C)C)c1C,5.6%
11,Cc1cc(C)c(S(=O)(=O)/N=C2/C=C(SCC(=O)O)C(=O)c3ccccc32)cc1C,-32.3%
12,Cc1cccc(C(=O)NC2CCN(CC(=O)NCc3cccs3)CC2)c1,-0.6%
13,O=C(COC(=O)Cc1ccccc1[N+](=O)[O-])NCC1CCCCC1,-5.7%
14,Cc1c(C(=O)Oc2cccc3cccnc23)cccc1[N+](=O)[O-],36.1%
15,CC1CCCCC1N1CN=C(Nc2nc3ccccc3s2)NC1 (centres undefined),8.2%
16,COC(=O)Nc1sc2c(c1C(N)=O)CCC(C)C2 (centres undefined),59.6% (active)
17,O=C(N/N=C/C(Br)=C/c1ccccc1)C1CC1,14.3%
18,CNc1nc2ccccc2n1N,-3.8%
19,CCOc1ccc(CNC(=O)CCc2cn(Cc3ccccc3)c3ccccc23)cc1,0.6%
20,Cc1cc(NC(=O)COc2cccc(C)c2C)no1,4.6%
21,FC(F)Oc1ccc(/C=N/c2c(-c3ccc(OC(F)F)cc3)nc3n2CCS3)cc1,1.9%
22,CN(C(=O)c1ccccc1)c1ccc(OCC(=O)NC2CCS(=O)(=O)C2)cc1 (centres undefined),11.6%
23,CCCCS(=O)(=O)Nc1ccc(C)cn1,57.3% (active)
24,NC(=O)CSc1cn(Cc2ccc(F)cc2)c2ccccc12,12.6%
25,COc1ccc(N)cc1-n1c(C)ccc1C,64.2% (active)

row,SMILES,inhibition
1,CC(=O)c1cccc(NC(=O)CCS(=O)(=O)c2cccc3nsnc23)c1,-33.5%
2,COc1ccc(NC(=S)Nc2ccc3cn[nH]c3c2)cc1,48.7%
3,CC1(C)CC(=O)C(C=Nc2ccc3c(c2)OCO3)=C(O)C1,14.2%
4,O=C(N/N=C/C=C\c1ccccc1[N+](=O)[O-])c1ccccn1,13.1%
5,C/C(=N\N=C\c1ccc(N(C)C)cc1)c1cccc([N+](=O)[O-])c1,-128%
6,O=C(NC1=C(Nc2ccc(F)cc2)C(=O)c2ccccc2C1=O)c1ccc(Cl)cc1,55.3% (active)
7,CCOC(=O)C(=O)Nc1ccc([N+](=O)[O-])cc1OC,16.8%
8,COCCNC(=O)CN(C(=O)Cn1nnc2ccccc21)c1ccc(F)c(Cl)c1,-5.3%
9,COC(=O)c1ccc(C(=O)Nc2ccc(N)cc2N)cc1,50.3% (active)
10,CCOC(=O)c1sc(-c2ccc(OC)cc2)cc1NC(C)=O,-4.9%
11,Cc1ccc(-c2nc(C)sc2CC(=O)OCC(=O)Nc2cccc([N+](=O)[O-])c2)cc1,-5.6%
12,O=C(N/N=C\c1ccc(-c2ccccc2[N+](=O)[O-])o1)C1COc2ccccc2O1 (centres undefined),55.3% (active)
13,O=C1NC(c2ccc(-c3ccccc3[N+](=O)[O-])o2)C(C(=O)c2ccc(Cl)cc2)C(O)(C(F)(F)F)N1 (centres undefined),50.3% (active)
14,NC(=O)NC(=O)CC1S/C(=N/N=C/c2ccccc2)NC1=O (centres undefined),-2%
15,CCCC[n+]1ccn(C2=C([O-])c3ccccc3C(=O)/C2=N\S(=O)(=O)c2ccccc2)c1,46.3%
16,O=C(N/N=C\c1ccc(-c2ccc([N+](=O)[O-])cc2)o1)C1COc2ccccc2O1 (centres undefined),-8.4%
17,CCOc1cc(NC(=S)Nc2cccc(C)c2)c(OCC)cc1NC(=O)CC(C)C,17.5%
18,O=C1C(Nc2ccccc2)=C/C(=N/S(=O)(=O)c2cccs2)c2ccccc21,40.7%
19,COc1cccc(NC(=O)C2CCCCC2)c1,5.6%
20,CCc1ccc(C2C(C#N)=C(N)OC3=C2C(=O)CCC3)s1 (centres undefined),6.1%
21,CC1CCCCC1NCc1cccc([N+](=O)[O-])c1 (centres undefined),2.2%
22,COc1cc(/C=C(\C#N)c2nc3ccc(C)cc3[nH]2)c([N+](=O)[O-])cc1OC,47.8%
23,COc1ccc2c(c1)Cc1sc(NC(=O)c3ccco3)nc1-2,45.8%
24,CN1CCCN(C(=O)CNC(=O)Cc2ccccc2)CC1,4.9%
